Entries with a potency or affinity are not part of this list. Activity calls are given as the source filed them.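 How the source made its calls: active means cell killing with a fitted half-effect concentration at or below twice the top valid dose; inconclusive means flat curve with 30 to 70 percent drop, or poor fit; inactive means the rest.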

The experiment in a line: viability loss in HEK293T kidney cells – cell-based, ATP luminescence, cherry-pick, set 6, cytotoxicity control, dose response (AID 1053126).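 Further: 0% = neutral control wells and -100% = mitoxantrone 10 µM positive control.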 The following applies: CellTiter-Glo ATP luminescence, 72 h; series mostly up to 26 µM; activity change, negative = cytotoxicity: at the top concentration. On the technique in general: Cellular ATP, detected with luciferase, serves as a proxy for viable cell number.
With `CN1CCc2c(sc(NC(=O)C3CCCCC3)c2C(N)=O)C1`, the “activity change, negative = cytotoxicity” value was -9.23% (inactive).

Turning to `N#C/C(=C\c1ccco1)C(=O)Nc1cccc2ncccc12`, the “activity change, negative = cytotoxicity” value is 6.1% (inactive). Turning to `Cc1noc(C)c1S(=O)(=O)N(CC(=O)N1CCCCCC1)c1ccc(C(C)C)cc1`, the “activity change, negative = cytotoxicity” value is -16.6% (inactive).

`COc1ccc(C2C(C#N)=C(N)Oc3cc(O)ccc32)cc1Cl` (stereo not drawn): the “activity change, negative = cytotoxicity” value is 6.37% (inactive). The value for `O=C(Cn1ccc([N+](=O)[O-])n1)N1CCCCCC1` was -8.62% (inactive).

Regarding `O=C(O)c1ccc(-c2ccc(/C=C3\NC(=O)N(Cc4ccc(Cl)cc4)C3=O)o2)cc1`, the “activity change, negative = cytotoxicity” value is -3.02% (inactive). Take `CC(C)c1ccc(/C=C2\Oc3c(ccc(O)c3CN3CCN(C)CC3)C2=O)cc1`: the “activity change, negative = cytotoxicity” value is -6.47% (inactive). `O=C(O)c1[nH]c2ccccc2c1C(c1cc(Br)ccc1O)c1c(C(=O)O)[nH]c2ccccc12`: the “activity change, negative = cytotoxicity” value was 25.2% (inactive). As for `COC(=O)C1=CN(Cc2ccc(OC)c(OC)c2)C=C(C(=O)OC)C1c1cccc(F)c1`, the “activity change, negative = cytotoxicity” value is -13.2% (inactive).

Consider `CC(=O)NNc1cc(N2CCOCC2)nc(N2CCOCC2)n1`, for which the “activity change, negative = cytotoxicity” value is -6.77% (inactive). To `Cc1oc(/N=C/c2ccc(F)cc2)c(C#N)c1C` belongs -3.38% (inactive); to `CCOC(=O)c1cc2c(=O)n3ccccc3nc2n(Cc2ccc(Cl)cc2)c1=N`, 7.6% (inactive); to `C/C(=N\NC(=O)CC#N)c1cc2ccc(O)cc2oc1=O`, 12.9% (inactive). With `CNNC(=S)NC1CC2CC1C1C=CCC21` (stereo not drawn), the “activity change, negative = cytotoxicity” value was 19.1% (inactive).

As for `CCc1nc(SCC(=O)c2ccccc2)c2ccccc2n1`, the “activity change, negative = cytotoxicity” value was -14.7% (inactive).

In the case of `CC1CCCCC1NC(=O)CN1C(=O)c2cccc(N)c2C1=O` (stereo not drawn), the “activity change, negative = cytotoxicity” value is 33.5% (inactive). Take `COc1cccc(N2CCN(C(=O)C3CCCN(S(=O)(=O)c4cnc[nH]4)C3)CC2)c1` (stereo not drawn): the “activity change, negative = cytotoxicity” value was 34.1% (inactive). As for `O=C(NNc1c2ccccc2nc2ccccc12)c1ccc(O)cc1`, the “activity change, negative = cytotoxicity” value is -17.1% (inactive).

Take `N#C/C(=C\c1ccc(N2CCOCC2)o1)C(=O)NCCc1ccccc1`: the “activity change, negative = cytotoxicity” value is -16.7% (inactive).

On to `CCc1cccc(OC2OC(CO)C(O)C(O)C2NC(C)=O)c1` (stereo not drawn), for which the “activity change, negative = cytotoxicity” value is -15.4% (inactive). As for `COCCCn1c(=N)c(C(=O)NC2CCCCC2)cc2c(=O)n3ccccc3nc21`, the “activity change, negative = cytotoxicity” value was 22.6% (inactive). For `CCOC(=O)c1oc2c(CN3CCN(CCO)CC3)c(O)c(CC)cc2c(=O)c1-c1nc2ccccc2s1`, the “activity change, negative = cytotoxicity” value was -10.5% (inactive). Consider `COc1ccc(C(=O)Oc2cc(N)n(S(=O)(=O)c3ccccc3)n2)cc1`, for which the “activity change, negative = cytotoxicity” value was 8.42% (inactive). For the molecule `N#Cc1c2ccc(OCC(N)=O)cc2n2ccccc12`, the “activity change, negative = cytotoxicity” value was -5.42% (inactive). Turning to `COc1ccccc1C1C2=C(CC(C)(C)CC2=O)N(CC(=O)O)C2=C1C(=O)CC(C)(C)C2`, the “activity change, negative = cytotoxicity” value is 24.7% (inactive). In the case of `CCN(CC)CCN1C2=C(C(=O)CC(C)(C)C2)C(c2cccc(F)c2)C2=C1CC(C)(C)CC2=O`, the “activity change, negative = cytotoxicity” value was -0.832% (inactive).

Consider `O=C(O)c1cccc(Nc2nc(-c3cc4ccccc4oc3=O)cs2)c1`, for which the “activity change, negative = cytotoxicity” value is -14.3% (inactive). As to `CCN(CC)CCCNc1nc(C)cc(COC)c1C#N`, the “activity change, negative = cytotoxicity” value was -13.8% (inactive). As to `O=C(CCCN1C(=O)CSc2ncccc21)N1CCN(Cc2ccccc2)CC1`, the “activity change, negative = cytotoxicity” value is -10.1% (inactive).

Turning to `CCn1c(=NC(=O)CSC(C)=O)sc2cc(OC)ccc21`, the “activity change, negative = cytotoxicity” value is -9.23% (inactive). The value for `O=c1oc2cc(O)ccc2cc1S(=O)(=O)c1ccccc1` was -5.95% (inactive); that for `CCN(CC)c1ccc2cc(C(N)=O)c(=O)oc2c1` was -7.72% (inactive); that for `CN(C)CCOCCOc1ccc(Cl)c2ccccc12` was -24.5% (inactive). `CCOC(=O)C1CCCN(CCCc2ccccc2)C1` (stereo not drawn): the “activity change, negative = cytotoxicity” value was -3.56% (inactive). The value for `O=C(NNc1cc(N2CCCC2)nc(N2CCCC2)n1)c1ccc([N+](=O)[O-])cc1` was -11.6% (inactive); that for `CCOc1ccc2nc(NCCCNS(=O)(=O)c3ccc(C)cc3)c(C#N)cc2c1` was 31.9% (inactive).

Turning to `O=c1[nH]c(Nc2ccccc2Cl)cc2ccccc12`, the “activity change, negative = cytotoxicity” value is 56.3% (inactive). In the case of `O=C(O)c1ccc(N2N=C(c3ccccc3)CC2c2ccccc2)cc1` (stereo not drawn), the “activity change, negative = cytotoxicity” value was -11.6% (inactive).
